The source of these data is PubChem BioAssay (NCI).

Some test systems named below: NCI-H23 lung; NCI-H226 lung; NCI-H322M lung; HOP-62 NSCLC; NCI-H460 lung; HOP-92 NSCLC; NCI-H522 lung; A549/ATCC NSCLC; 786-0 renal; COLO 205 colon.
Holding throughout (experiment): NCI-60 one-dose screen, 48 h (100 = growth as untreated, 0 = no growth, -100 = all killed)
Holding throughout (conditions): 10 µM unless noted

Structures are written as SMILES. About 83,000 compounds went through this panel and 20% of them were active in at least one assay; those are over-represented in the sample as a whole.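 The test compound was applied at a single concentration to cells in 96-well plates for 48 hours, and percent growth was recorded.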 Unmarked numbers belong to inactive results. Activity calls are given as the source filed them. Rule for the calls: active = growth percent below 10; inactive = the rest.

As for `O=C(Nc1ccc(Cl)c(C(F)(F)F)c1)Nc1ccc2oc(=O)ccc2c1`, the growth in the test with NCI-H23 lung was 4.85% (active); in the test on NCI-H226 lung, 26.6%; in the test on NCI-H322M lung, 60.5%; in the test on HOP-62 NSCLC, 73.4%; in the test with NCI-H460 lung it was 18.1%; with HOP-92 NSCLC it was -1.84% (active). Further, the growth with NCI-H522 lung was 20.3%; in the test on A549/ATCC NSCLC, 39.8%; in the test on 786-0 renal it was 70.3%; in the test with COLO 205 colon it was 58%.
Consider `CCOC(=O)c1c(NC(=O)c2ccc(C(F)(F)F)cc2)sc2c3c(ccc12)OCN(C)C3`, for which the growth with NCI-H23 lung was 85.6%; in the test on NCI-H226 lung, 97%; in the test on NCI-H322M lung it was 73.4%; in the test on HOP-62 NSCLC, -53.2% (active); in the test with NCI-H460 lung, -17.8% (active); in the test with HOP-92 NSCLC, 14.5%. The growth in the test on NCI-H522 lung was -60.3% (active); with A549/ATCC NSCLC, -37.9% (active); in the test on 786-0 renal, 30.8%; in the test with COLO 205 colon, -22% (active).
As to `COc1ccc2[nH]cc(-c3nn4cc(-c5ccncc5)nc4s3)c2c1`, the growth is 70.2% in the test on NCI-H23 lung; 76.5% in the test with NCI-H226 lung; 78.2% in the test on NCI-H322M lung; 69.9% in the test with HOP-62 NSCLC; 51.3% with NCI-H460 lung; 28.9% with HOP-92 NSCLC. Moreover, the growth in the test on NCI-H522 lung is 51%; with A549/ATCC NSCLC, 74.6%; in the test on 786-0 renal, 79.8%; in the test with COLO 205 colon, 47%.
Consider `COc1ccc(C(C)=C(c2ccc(OCCN(C)C)cc2)c2ccc(OCCN(C)C)cc2)cc1`, for which the growth was -13.7% (active) with NCI-H23 lung; -7.67% (active) in the test on NCI-H226 lung; -2.39% (active) with NCI-H322M lung; -15.8% (active) in the test on HOP-62 NSCLC; -14.8% (active) with NCI-H460 lung; -43.6% (active) in the test on HOP-92 NSCLC. Besides, the growth in the test on NCI-H522 lung was -60.1% (active); in the test with A549/ATCC NSCLC it was -3.07% (active); in the test with 786-0 renal, -88.5% (active); in the test with COLO 205 colon it was -73% (active).
Take `Cc1[nH]c(C(=O)Nc2ccccc2OCc2cccc(C(=O)NCCN)c2)cc1Cl`: the growth in the test with NCI-H23 lung was 102%; in the test with NCI-H226 lung, 101%; with NCI-H322M lung, 92.9%; with HOP-62 NSCLC, 103%; with NCI-H460 lung, 100%; in the test with HOP-92 NSCLC, 84.5%. Also, the growth is 95% in the test on NCI-H522 lung, 95.2% in the test with A549/ATCC NSCLC, 81% with 786-0 renal and 102% in the test with COLO 205 colon.
On to `CCc1cccc2c3c(sc12)C(c1ccc(F)cc1)C(C#N)=C(/N=C/c1ccc(Cl)cc1)O3` (stereo not given), for which the growth in the test on NCI-H23 lung is 32.4%; in the test on NCI-H226 lung it was 44.6%; in the test on NCI-H322M lung it was 52.9%; in the test with HOP-62 NSCLC it was 36.4%; in the test with NCI-H460 lung, 14.6%; in the test with HOP-92 NSCLC, 66.6%. Moreover, the growth in the test with NCI-H522 lung is -43.4% (active); in the test on A549/ATCC NSCLC, 31.1%; in the test with 786-0 renal, 34.2%; with COLO 205 colon, -33.6% (active).
Take `COc1ccc(/C(=N\N=C(N)N)c2ccc(Cl)cc2)cc1OC`: the growth in the test with NCI-H23 lung was 87.2%; with NCI-H226 lung, 88.6%; in the test on NCI-H322M lung, 79.6%; with HOP-62 NSCLC, 69.1%; in the test on NCI-H460 lung, 78%; with HOP-92 NSCLC it was -0.241% (active). Further, the growth in the test on NCI-H522 lung is 74.3%; in the test with A549/ATCC NSCLC it was 76.1%; in the test with 786-0 renal, 59.2%; in the test on COLO 205 colon, 80%.
Take `CCCCCCNC(=O)Oc1ccc(/C(=C(/C)c2ccc(Cl)cc2)c2ccc(OCCN3CCCCCC3)cc2)cc1`: the growth with NCI-H23 lung is 52.2%; in the test with NCI-H226 lung it was 83.2%; in the test on NCI-H322M lung it was 96.8%; in the test on HOP-62 NSCLC, 76.8%; in the test with NCI-H460 lung it was 40.9%; with HOP-92 NSCLC, 83.6%. Besides, the growth with NCI-H522 lung is 92.3%; in the test on A549/ATCC NSCLC it was 74.3%; in the test on 786-0 renal, 63.7%; with COLO 205 colon it was 45.7%.
For the compound `Cc1ccccc1NC(=O)Nc1nc2ccc([N+](=O)[O-])cc2s1`, the growth with NCI-H23 lung was 5.79% (active); with NCI-H226 lung it was 15.4%; in the test on NCI-H322M lung, 9.34% (active); in the test with HOP-62 NSCLC it was 2.78% (active); with NCI-H460 lung, 5.87% (active); with HOP-92 NSCLC it was -24.6% (active). Also, the growth was -10.9% (active) with NCI-H522 lung, 9.2% (active) in the test on A549/ATCC NSCLC, 13.1% with 786-0 renal and 10.9% in the test with COLO 205 colon.
Take `C#Cc1nc(/C=C/C(=O)NO)cs1`: the growth in the test on NCI-H23 lung was -86.7% (active); in the test with NCI-H226 lung, 75.8%; in the test on NCI-H322M lung, 82.5%; with HOP-62 NSCLC, 48.5%; in the test with NCI-H460 lung, 63.4%; in the test with HOP-92 NSCLC it was -79.5% (active). Also, the growth was -60% (active) in the test on NCI-H522 lung, 69.6% in the test with A549/ATCC NSCLC, -76.5% (active) with 786-0 renal and 79.8% in the test with COLO 205 colon.
As for `CCOC(=O)c1ccc(NC2=C(Cl)C(=O)c3nc(C)ccc3C2=O)cc1`, the growth in the test with NCI-H23 lung is 52%; in the test on NCI-H226 lung, 85.5%; with NCI-H322M lung it was 96.7%; in the test with HOP-62 NSCLC, 113%; in the test on NCI-H460 lung it was 79.3%; in the test with HOP-92 NSCLC it was 103%. Further, the growth was 24.1% in the test with NCI-H522 lung, 94.3% in the test with A549/ATCC NSCLC, 55.5% in the test on 786-0 renal and 58.9% in the test with COLO 205 colon.
As to `COc1cc(C(=O)c2cc(C(C)=O)c3c(C)cccn23)cc(OC)c1OC`, the growth is 101% in the test with NCI-H23 lung; 89.9% in the test with NCI-H226 lung; 98.5% in the test on NCI-H322M lung; 99.5% with HOP-62 NSCLC; 102% with NCI-H460 lung; 110% in the test with HOP-92 NSCLC. Besides, the growth in the test on NCI-H522 lung is 90.2%; with A549/ATCC NSCLC it was 104%; in the test on 786-0 renal it was 91%; in the test on COLO 205 colon it was 110%.
`COc1ccc(-c2c(C(N)=O)c(N)n(Cc3nc4ccccc4[nH]3)c(=O)c2C#N)c(OC)c1`: the growth in the test on NCI-H23 lung was 93.1%; in the test on NCI-H226 lung, 94.5%; in the test on NCI-H322M lung, 97.3%; in the test with HOP-62 NSCLC, 94.9%; in the test on NCI-H460 lung, 105%; in the test on HOP-92 NSCLC, 101%. Besides, the growth is 95.2% in the test on NCI-H522 lung, 102% in the test on A549/ATCC NSCLC, 103% with 786-0 renal and 117% in the test with COLO 205 colon.
